Source: PubChem BioAssay (EPA / NIEHS)
Values joined by “and” are separate entries in the source; they are usually repeats but may differ in a detail not shown here. Identical values can stand only once. Inconclusive results are not listed. The source holds several records for some structures; these can differ, active in one and inactive in another. Active and inactive are the calls of the source. How the source made its calls, unless noted: active means hit-call score of the fitted dose curve at least 0.9, where 1 is the maximum; inconclusive means response in the unintended direction; inactive means score below 0.9.

How the values were obtained:
[1] = ATG_XTT_Cytotoxicity: Cytotoxicity Assessment in the Attagene TRANS-FACTORIAL HepG2 Assay (AID 2283584);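 on AC50: cells exposed to compound for 24 h before reading; active means loss of viability signal versus DMSO baseline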
Method in brief: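 Cells: human HepG2, transiently transfected with MRTU reporter constructs. Exposure 24 h. Readout: XTT, cell number. Baseline/neg ctrl DMSO; loss-of-signal scored.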

[2] = read-out: Tumor necrosis factor receptor 1 (TNFRSF1A), TNFRSF1A (gene 7132); test: LTEA_HepaRG_TNFRSF1A: Life Technologies and Expression Analysis (LTEA) Assay for Tumor necrosis factor receptor 1 (TNFRSF1A) using HepaRG (AID 2283535; active means hit-call score of the fitted dose curve at least 0.9, where 1 is the maximum; inactive means score below 0.9); conditions: mRNA level, 48 h; actives raise or lower the signal
Method in brief: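 Read-out is TNFRSF1A transcript level by TaqMan qRT-PCR, normalized to three housekeeping genes, scored as gain or loss of signal versus 0.5% DMSO. Human HepaRG cells received test chemicals for 48 h at up to 100 uM (half-log series).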

[3] = read-out: Thyroid Hormone Responsive (THRSP), THRSP (gene 7069); test: LTEA_HepaRG_THRSP: Life Technologies and Expression Analysis (LTEA) Assay for Thyroid Hormone Responsive (THRSP) using HepaRG (AID 2283536; active means hit-call score of the fitted dose curve at least 0.9, where 1 is the maximum; inactive means score below 0.9); conditions: mRNA level, 48 h; actives raise or lower the signal
Method in brief: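 qRT-PCR read-out (Fluidigm TaqMan), housekeeping-normalized (ACTB/GAPDH/POLR2A). HepaRG, 48 h chemical exposure, 8-pt half-log series from 100 uM in 0.5% DMSO, duplicates. Bidirectional curve fit vs 0.5% DMSO baseline.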

[4] = read-out: Cellular tumor antigen p53 (Homo sapiens) (UniProt P04637); test: LTEA_HepaRG_TP53: Life Technologies and Expression Analysis (LTEA) Assay for Tumor Protein P53 (TP53) using HepaRG (AID 2283537; active means hit-call score of the fitted dose curve at least 0.9, where 1 is the maximum; inactive means score below 0.9); conditions: mRNA level, 48 h; actives raise or lower the signal
Method in brief: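 Read-out is TP53 transcript level by microfluidic qRT-PCR, normalised to three housekeeping genes and fitted bidirectionally against DMSO. Human HepaRG cells received compounds for 48 h, highest concentration 100 uM.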

[5] = read-out: UDP glucuronosyltransferase (UGT1A1), UGT1A1 (gene 54658); test: LTEA_HepaRG_UGT1A1: Life Technologies and Expression Analysis (LTEA) Assay for UDP glucuronosyltransferase (UGT1A1) using HepaRG (AID 2283538; active means hit-call score of the fitted dose curve at least 0.9, where 1 is the maximum; inactive means score below 0.9); conditions: mRNA level, 48 h; actives raise or lower the signal
Method in brief: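 HepaRG, 48 h chemical exposure (top 100 uM, half-log 8-pt, 0.5% DMSO vehicle), duplicate wells; qRT-PCR (TaqMan, Fluidigm array) for UGT1A1 mRNA, housekeeping-normalized; bidirectional curve fit vs DMSO baseline.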

[6] = read-out: UDP glucuronosyltransferase (UGT1A6), UGT1A6 (gene 54578); test: LTEA_HepaRG_UGT1A6: Life Technologies and Expression Analysis (LTEA) Assay for UDP glucuronosyltransferase (UGT1A6) using HepaRG (AID 2283539; active means hit-call score of the fitted dose curve at least 0.9, where 1 is the maximum; inactive means score below 0.9); conditions: mRNA level, 48 h; actives raise or lower the signal
Method in brief: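 HepaRG, 48 h post-plating switch to serum-free induction medium; chemical 48 h, 100 uM top, half-log x8, duplicate, 0.5% DMSO. Phenobarbital 1mM induction control. UGT1A6 mRNA by TaqMan qRT-PCR; gain/loss fit vs DMSO.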

[7] = read-out: X-box binding protein 1 (XBP1), XBP1 (gene 7494); test: LTEA_HepaRG_XBP1: Life Technologies and Expression Analysis (LTEA) Assay for X-box binding protein 1 (XBP1) using HepaRG (AID 2283540; active means hit-call score of the fitted dose curve at least 0.9, where 1 is the maximum; inactive means score below 0.9); conditions: mRNA level, 48 h; actives raise or lower the signal
Description: LTEA_HepaRG is a cell based, multiplexed-readout assay that uses HepaRG, a human liver cell line, with measurements taken at 48 hours after chemical dosing on a 96-well plate.LTEA_HepaRG_XBP1 is one of 102 assay component(s) measured in the LTEA HepaRG cell culture assay. It is a marker of Diseases associated with XBP1 including Major Affective Disorder 7 and Bipolar Disorder.Data from the assay component LTEA_HepaRG_XBP1 was analyzed into 1 endpoint. This assay endpoint, LTEA_HepaRG_XBP1, was analyzed with bidirectional fitting relative to DMSO as the negative control and baseline of activity. Using a type of inducible reporter, measures of mRNA induction for gain or loss-of-signal activity can be used to understand regulation of transcription factor activity. To generalize the intended target to other relatable targets, this assay endpoint is annotated to the dna binding intended target family, where the subfamily is basic leucine zipper.
A total of 1060 chemcials from the ToxCast library were tested in eight-point concentration-response experiments. Cell culture and cytotoxicity assays were conducted at Thermo Fisher Scientific's Custom Services facility (Madison, WI). A single lot of human HepaRG cells (Thermo Fisher Scientific, Frederick, MD) was used for the cell culture experiments. 96-well format collagen type I coated plates of human HepaRG cells were prepared using established methods. Briefly, cryopreserved HepaRG cells were thawed, plated at a density of approximately 100,000 cells/well in HepaRG Thaw, Plate, and General Purpose media (HPRG770, Thermo Fisher Scientific), and incubated for 48 hours. […] Fluidigm's 96.96 Dynamic ArrayTM (Fluidigm, Amsterdam, the Netherlands) technology was used for gene expression analyses by quantitative reverse transcription polymerase chain reaction (qRT-PCR, performed by Quintiles/Expression Analysis, Durham, NC)89. […]

[8] = LTEA_HepaRG_LDH_cytotoxicity: Cytotoxicity Assessment in the Life Technologies and Expression Analysis (LTEA) Assay (AID 2283563)
Method in brief: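 Cells were thawed and plated for 48 h. Medium was then replaced with serum-free induction medium. Chemicals (8 half-log points, maximum 100 uM, 0.5% DMSO) were added in duplicate for 48 h, after which spent medium was assayed for LDH.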

[9] = TOX21_p53_BLA_p2_viability: Viability Assessment in the Tox21 HCT-116 p53 Agonism Beta-lactamase Assay, Phase 2 (AID 2283591);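 further: compound exposure lasted 16 h at 37 °C; actives lower the ATP signal meaning cytotoxicity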
Method in brief: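 HCT116 p53-bla cells, 4000/well, dosed after 5 h plating (217-fold dilution of DMSO stocks) and incubated 16 h at 37C. Viability taken as cellular ATP by CellTiter-Glo luminescence after 30 min RT; signal loss marks cytotoxicity.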

[10] = target: Cellular tumor antigen p53 (Homo sapiens) (UniProt P04637); test: TOX21_p53_BLA_p2_ratio: Tox21 HCT-116 p53 Agonism Beta-lactamase Assay, Ratio, Phase 2 (AID 2283592)
Chain of Cellular tumor antigen p53 (Homo sapiens) (P04637 whole entry, looked up): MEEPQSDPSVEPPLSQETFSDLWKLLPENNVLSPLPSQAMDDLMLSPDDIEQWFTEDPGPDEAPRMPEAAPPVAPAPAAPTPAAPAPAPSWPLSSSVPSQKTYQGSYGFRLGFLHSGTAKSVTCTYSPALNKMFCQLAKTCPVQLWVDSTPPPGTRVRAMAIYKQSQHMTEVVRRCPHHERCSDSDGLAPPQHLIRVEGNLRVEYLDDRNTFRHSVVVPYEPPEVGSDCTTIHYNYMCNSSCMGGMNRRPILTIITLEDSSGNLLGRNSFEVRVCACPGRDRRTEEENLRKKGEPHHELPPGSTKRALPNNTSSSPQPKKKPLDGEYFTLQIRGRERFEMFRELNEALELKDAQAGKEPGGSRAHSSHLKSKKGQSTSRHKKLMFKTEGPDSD
Method in brief: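 Plated HCT116 p53-bla cells (4000/well) received compound after 5 h, then 16 h at 37C/5% CO2. CCF4-AM added, 2 h RT. Ratio of 460 to 530 nm emission taken as the p53 reporter signal.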

CC(C)=NNC(N)=S
outcome [1]: inactive

C=CCCCCCCCCC=O
outcome [1]: inactive

CC=CC(=O)OCC(C)C
outcome [1]: inactive

CC=C(C)C=CC=C(C)C
outcome [1]: inactive

Cc1ccc(C)c(OCCCC(C)(C)C(=O)O)c1
outcome [1]: inactive

O=C(Oc1ccccc1)c1ccccc1O
outcome [1]: inactive

CC(=O)CCC1=C(C)CCCC1(C)C
outcome [1]: inactive

Cc1c(Cl)cccc1Cl
outcome [1]: inactive

CC(C)CCOCc1ccccc1
outcome [1]: inactive

C1CNCCN1
outcome [2]: inactive
outcome [3]: inactive
outcome [4]: inactive
outcome [5]: inactive
outcome [6]: inactive
outcome [7]: inactive
outcome [8]: inactive
outcome [1]: inactive
outcome [9]: inactive
outcome [10]: inactive

CCN(CC)c1cccc(C)c1
outcome [1]: inactive

C=CCCCCCCCCOC(C)=O
outcome [1]: inactive

CC1(C)CC(O)CC(C)(C)N1[O]
outcome [1]: inactive

Cc1c[nH]c(=O)[nH]c1=O
outcome [1]: inactive

CC1=NN(c2ccc(S(=O)(=O)O)cc2)C(=O)C1N=Nc1ccccc1 (stereo not drawn)
outcome [1]: inactive

CCCCCCCCCCCC(=O)N(C)CC(=O)O
outcome [1]: inactive

CCOC(=O)OC(=O)OCC
outcome [1]: inactive

Cc1ccc2c(c1)CCCN2
outcome [1]: inactive

CCCCCCCCCC[N+](C)(CCCCCCCCCC)CCC[Si](OC)(OC)OC
AC50 [1]: 43.9 µM (active)

CC1CCC(=O)C1=O (stereo not drawn)
outcome [1]: inactive

O=C(O)CCC(=O)O
outcome [1]: inactive

CCC[Si](OC)(OC)OC
outcome [1]: inactive

CCCC=C(C=O)CC
outcome [1]: inactive

CC1=CP(=O)(c2ccccc2)CC1 (stereo not drawn)
outcome [1]: inactive

Cc1cc(=O)[nH]c(=O)[nH]1
outcome [1]: inactive

Nc1ccc(C(=O)O)cc1
outcome [2]: inactive
outcome [3]: inactive
outcome [4]: inactive
outcome [5]: inactive
outcome [6]: inactive
outcome [7]: inactive
outcome [8]: inactive
outcome [1]: inactive
outcome [9]: inactive
outcome [10]: inactive

CC=C(C)C(C)=O
outcome [1]: inactive

C=CC(=O)NC(C)(C)C
outcome [1]: inactive

[Cl][Sc]([Cl])[Cl]
outcome [1]: inactive

Cc1ccc([N+](=O)[O-])cc1N
outcome [2]: inactive
AC50 [3]: 13.3 µM (active)
outcome [4]: inactive
AC50 [5]: 50 µM (active)
outcome [6]: inactive
outcome [7]: inactive
outcome [8]: inactive
outcome [1]: inactive
outcome [10]: inactive

CCCCCCCCCCCC(C)=O
outcome [1]: inactive

CC(C=O)c1ccccc1 (stereo not drawn)
outcome [1]: inactive

CCOC(=O)C1=NN(c2ccc(Cl)cc2Cl)C(C)(C(=O)OCC)C1 (stereo not drawn)
outcome [1]: inactive

C=CC(C)(O)CC/C=C(\C)CC (stereo not drawn)
outcome [1]: inactive

CC1=CC=C(C(C)C)CC1
outcome [1]: inactive

CCCCCC(=O)OCC
outcome [1]: inactive

CCNc1nc(NC(C)(C)C)nc(OC)n1
outcome [1]: inactive

CCCCC(C=O)CC (stereo not drawn)
outcome [1]: inactive

CC(c1cc(C(C)(C)C)cc(C(C)(C)C)c1O)c1cc(C(C)(C)C)cc(C(C)(C)C)c1O
outcome [1]: inactive

CCCCC1C(=O)N(c2ccccc2)N(c2ccccc2)C1=O
outcome [1]: inactive
outcome [9]: inactive
outcome [10]: inactive

CC(C)(CO)C(O)C(=O)NCCCO (stereo not drawn)
outcome [1]: inactive

CCCCC/C=C\C/C=C\CCCCCCCC(=O)O
outcome [1]: inactive
AC50 [9]: 41.5 µM (active)
outcome [9]: inactive
AC50 [10]: 72.9 µM (active)
outcome [10]: inactive

CC1OC(=O)C(C)OC1=O (stereo not drawn)
outcome [1]: inactive
outcome [9]: inactive
outcome [10]: inactive

[Cl][Eu]([Cl])[Cl]
outcome [1]: inactive

CCc1occc(=O)c1O
outcome [1]: inactive
outcome [9]: inactive

Oc1c(Cl)cc(Cl)c(Cl)c1Cl
outcome [1]: inactive
outcome [9]: inactive
AC50 [10]: 34.4 µM (active) and 22.5 µM (active)

c1ccc2cnccc2c1
outcome [1]: inactive
outcome [9]: inactive

Oc1ccc(-c2ccccc2)c(Cl)c1
AC50 [1]: 159 µM (active)
outcome [1]: inactive
outcome [9]: inactive
outcome [10]: inactive

CCCCCCCCCCCCc1ccc(O)cc1
AC50 [1]: 50.4 µM (active)
outcome [1]: inactive
AC50 [10]: 65.5 µM (active)

CCCSSCCC
outcome [1]: inactive

CC(=O)OCCc1ccccc1
outcome [1]: inactive
outcome [9]: inactive

CCCCCCCCCCCCC
outcome [1]: inactive
outcome [9]: inactive

C=C(C)[C@@H]1CC=C(C)CC1
outcome [1]: inactive
outcome [9]: inactive

c1ccc(Nc2cccc3ccccc23)cc1
outcome [1]: inactive
AC50 [9]: 71.1 µM (active)
outcome [9]: inactive
AC50 [10]: 77.1 µM (active) and 81.1 µM (active)

CC(CC=O)CC(C)(C)C (stereo not drawn)
outcome [1]: inactive
outcome [9]: inactive

CC(Cl)COP(=O)(OCC(C)Cl)OCC(C)Cl (stereo not drawn)
outcome [1]: inactive
outcome [9]: inactive

NC(=O)Nc1ccccc1
outcome [1]: inactive
outcome [9]: inactive

CCCCC(CC)COS(=O)(=O)O (stereo not drawn)
outcome [1]: inactive

Cc1cc(C)n(CO)n1
outcome [1]: inactive
outcome [9]: inactive

CCCCCCCCCCCCCCCCCCOS(=O)(=O)O
outcome [1]: inactive
outcome [9]: inactive

CC1=CCC(C(C)C)C=C1 (stereo not drawn)
outcome [1]: inactive
outcome [9]: inactive

CCOC(=O)c1ccc(C)cc1
outcome [1]: inactive
outcome [9]: inactive

CC(C)CCCCCOC(=O)CS
outcome [1]: inactive
outcome [9]: inactive

Nc1ccc(C(=O)OCCCOC(=O)c2ccc(N)cc2)cc1
outcome [1]: inactive
outcome [9]: inactive

CCCCCCO
outcome [1]: inactive
outcome [9]: inactive
outcome [10]: inactive

C/C=C/C=C/CCCCCCCO
outcome [1]: inactive
outcome [9]: inactive
outcome [10]: inactive

CCCCCCCOC(=O)c1ccc(O)cc1
outcome [1]: inactive
AC50 [9]: 44.8 µM (active)
outcome [9]: inactive
AC50 [10]: 58.9 µM (active) and 86.4 µM (active)

COc1ccc(-c2coc3cc(O)cc(O)c3c2=O)cc1
outcome [1]: inactive
AC50 [9]: 68.5 µM (active)
outcome [9]: inactive
AC50 [10]: 71.6 µM (active) and 72 µM (active)

C=C(C)C(=O)OCC(O)COc1ccc(C(C)(C)c2ccc(OCC(O)COC(=O)C(=C)C)cc2)cc1 (stereo not drawn)
outcome [1]: inactive
AC50 [9]: 69.2 µM (active)
outcome [10]: inactive

COc1ccc(C(=O)/C(Br)=C\C(=O)O)cc1
outcome [1]: inactive
AC50 [9]: 86.2 µM (active)
outcome [9]: inactive
AC50 [10]: 24.8 µM (active) and 24.2 µM (active)
